# This is part of a sample that, as a whole, favours compounds with a hit. Of some 79,000 tested, about 15% had one in any assay. A number with no mark means an inactive call. Calls of active or inactive are those of the source. Cut-off read from the data, not from the text of the source: active = growth inhibition above about 70%; inactive = the rest.
# What was measured:
# [1] = NCI Yeast Anticancer Drug Screen. Data for the rad50 strain (AID 155);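 note: 0% = growth of vehicle-only cultures of the same strain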; details: S. cerevisiae rad50 strain growth inhibition, hits give high values
# Outline: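 Genetically altered yeast (DNA repair pathway); compound treatment; growth inhibition vs vehicle ctrl.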
# [2] = NCI Yeast Anticancer Drug Screen. Data for the mec2-1 strain (AID 157); details: S. cerevisiae mec2-1 strain, hits give high values
# Outline: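 Cells of the genetically defined mec2-1 yeast strain are incubated with test compound. Inhibition of growth is calculated against vehicle-treated controls.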
# [3] = NCI Yeast Anticancer Drug Screen. Data for the sgs1 mgt1 strain (AID 161);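 note: 0% = growth of cultures given vehicle only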; details: S. cerevisiae sgs1 mgt1 strain, hits give high values
# Outline: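 Inhibition of yeast growth, normalised to vehicle-treated controls, is reported for a strain bearing genetic alterations in DNA damage repair.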
# [4] = NCI Yeast Anticancer Drug Screen. Data for the cln2 rad14 strain (AID 165);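 note: 0% = growth equal to vehicle treated cultures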; details: S. cerevisiae cln2 rad14 strain, hits give high values
# Outline: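 The screen exposed genetically defined yeast (cln2 rad14) to test compounds and scored growth inhibition relative to vehicle-treated controls.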
# [5] = NCI Yeast Anticancer Drug Screen. Data for the bub3 strain (AID 167); details: S. cerevisiae bub3 mutant strain, hits give high values
# Outline: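 Yeast carrying a defined mutation is treated with each compound, and growth is compared with that of vehicle-exposed cells to give inhibition.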
# [6] = NCI Yeast Anticancer Drug Screen. Data for the mlh1 rad18 strain (AID 175); details: S. cerevisiae mlh1 rad18 strain growth inhibition, hits give high values
# Outline: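 Compound-treated yeast growth, normalised to vehicle controls. Strain bears defined DNA repair mutations.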
# [7] = at 5.0 µM (retest, dose inferred, filed as 0.5)
# [8] = at 50.0 µM (retest, dose inferred, filed as 5.0)
SMILES,"growth inhibition [1, 7]","growth inhibition [1, 8]",growth inhibition ([1]; at 50.0 µM),"growth inhibition [2, 7]","growth inhibition [2, 8]",growth inhibition ([2]; at 50.0 µM),"growth inhibition [3, 7]","growth inhibition [3, 8]",growth inhibition ([3]; at 50.0 µM),"growth inhibition [4, 7]","growth inhibition [4, 8]",growth inhibition ([4]; at 50.0 µM),"growth inhibition [5, 7]","growth inhibition [5, 8]",growth inhibition ([5]; at 50.0 µM),"growth inhibition [6, 7]","growth inhibition [6, 8]",growth inhibition ([6]; at 50.0 µM)
CCCCCC/C=C/C#CCCCCCCCC(=O)O,30%,15%,5.5%,21%,11%,9.2%,33%,37%,14%,17%,16%,11.8%,19%,3%,17.3%,57%,44%,-88.8%
COc1ccc(CCCC(=O)O)c2c(OC)cccc12,14%,58%,80.8% (active),0%,48%,39.9%,7%,62%,60.8%,23%,55%,72.2% (active),4%,60%,49.9%,5%,73% (active),78.3% (active)
Cc1ccc(C)c(C(=O)/C=C/C(=O)O)c1,29%,100% (active),52.5%,22%,99% (active),70.7% (active),32%,100% (active),61.5%,15%,99% (active),40.6%,27%,98% (active),64.1%,42%,98% (active),65.1%
Cc1cccc(Cl)c1NC(=S)Nc1cccc(C(F)(F)F)c1,-4%,2%,88.8% (active),2%,8%,89.4% (active),10%,1%,92.3% (active),24%,23%,88.3% (active),20%,9%,89.6% (active),-21%,17%,86.2% (active)
O=C1c2ccccc2C(O)(c2ccccc2)c2c(Cl)cccc21 (configuration not stated),-1%,27%,82.6% (active),-6%,26%,90.7% (active),0%,28%,80.8% (active),1%,21%,75.2% (active),-5%,14%,80% (active),-12%,41%,96.7% (active)
FC(F)(F)c1[nH]nc(-c2cccs2)c1N=NN1CCOCC1,98% (active),98% (active),98% (active),100% (active),99% (active),99.2% (active),100% (active),99% (active),97.2% (active),99% (active),99% (active),98.6% (active),100% (active),99% (active),98.6% (active),100% (active),99% (active),98% (active)
CCC(C)Sc1nc2c([nH]1)c(=S)n(C)c(=O)n2C (configuration not stated),9%,39%,87.7% (active),20%,52%,96% (active),5%,-19%,96.7% (active),-3%,17%,23.9%,16%,49%,95.7% (active),1%,24%,95.2% (active)
COC(=O)/C=C(\NC1CC(OC2C[C@](O)(C(C)=O)Cc3c(O)c4c(c(O)c32)C(=O)c2c(OC)cccc2C4=O)OC(C)C1O)C(=O)OC (some centres not stated),25%,97% (active),97.5% (active),15%,98% (active),97.7% (active),-3%,97% (active),97.7% (active),2%,96% (active),94.9% (active),7%,98% (active),74.2% (active),-6%,98% (active),98.3% (active)
Cc1nc(Nc2ccc(Cl)cc2)sc1C(=O)NNc1ccc([N+](=O)[O-])cc1[N+](=O)[O-],24%,24%,88.8% (active),9%,9%,90.2% (active),-6%,-6%,90.5% (active),9%,9%,89.4% (active),10%,10%,92.8% (active),16%,16%,89.8% (active)
COc1ccc(C(=O)Nc2ccc(Cl)cc2)cc1,-21%,-17%,3.75%,-26%,-12%,1.85%,0%,0%,5.85%,-7%,5%,44.2%,-14%,-6%,-8.95%,-8%,-11%,-23.3%
CCOC(=O)C(=CCC1NCCc2c1[nH]c1ccccc21)C(=O)OCC (configuration not stated),23%,93% (active),91.2% (active),29%,97% (active),91.7% (active),29%,63%,93.5% (active),28%,59%,92.2% (active),30%,98% (active),92.4% (active),41%,97% (active),91.6% (active)
Cc1ccc2nc(-c3ccc(N)cc3)sc2c1,9%,42%,75% (active),-2%,8%,34.5%,-2%,7%,43.9%,-8%,-6%,15%,14%,68%,72.5% (active),-1%,19%,41.3%
CCN(CC)C(=S)Nc1ccc(Cl)cc1,-144%,67%,98.5% (active),-50%,49%,97.7% (active),-62%,63%,97.1% (active),-85%,40%,98.5% (active),-65%,45%,95.2% (active),-122%,74% (active),97.4% (active)
CC1CC2(C)ON=C(c3ccccc3)N2c2ccccc2S1 (configuration not stated),-25%,98% (active),87.7% (active),-4%,93% (active),90% (active),-24%,94% (active),82.7% (active),-6%,97% (active),87% (active),10%,97% (active),87% (active),4%,98% (active),83.7% (active)
CCc1c(O)c(O)c(C(C)=O)c2c(O)c(-c3c(C)cc4c(CC)c(O)c(O)c(C(C)=O)c4c3O)c(C)cc12,-13%,96% (active),94.2% (active),9%,96% (active),95.3% (active),-10%,96% (active),95.2% (active),-20%,94% (active),92.9% (active),11%,97% (active),95.7% (active),7%,96% (active),95.5% (active)
CCCCCCCCCCCCCCCCCCOS(=O)(=O)O (tested in a mixture with another compound),1%,63%,56.4%,-35%,76% (active),56.6%,-12%,60%,68.7%,-30%,49%,42.5%,-31%,77% (active),67.5%,-27%,80% (active),57.5%
CC1(C)CC(=O)C(CC2C(=O)c3ccccc3C2=O)C(=O)C1C(=O)C(=O)Nc1cccc2ccc(O)cc12 (configuration not stated),28%,48%,7.85%,25%,23%,-13.3%,10%,39%,-8.6%,22%,39%,-7.7%,30%,36%,-31.9%,32%,52%,-30.2%
C=C1C(=O)O[C@@H]2C[C@@]3(C)CCC[C@H](C)C3=C[C@H]12,11%,91% (active),50.5%,23%,98% (active),67.2%,24%,98% (active),81.7% (active),6%,64%,41.5%,4%,95% (active),81.3% (active),14%,96% (active),68.5%
CC1C(O)Oc2cc3c(cc2C1c1ccccc1O)OCO3 (configuration not stated),-10%,77% (active),61.8%,-41%,84% (active),32.1%,-33%,40%,56.5%,20%,87% (active),69.7%,25%,84% (active),38.6%,-13%,90% (active),54.5%
